This passage reports Potency and activity change, negative = cytotoxicity results from PubChem BioAssay (NCATS).

Holding throughout (test): Primary qHTS to identify gynecologic anti-cancer compounds using libraries of approved drugs and bioactive compounds (AID 1345084); note: nearly all actives have a fitted effect of over 55% in size
(In qHTS, concentration-response curves come from the screen itself.)

The subject of one assay is C33A. Particulars: Gynecologic cancer cell panel viability, ATPlite luminescence, 48 h; series mostly up to 57.5 µM. The gist of the method: (§1)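 Luminescence from the ATPlite ATP-monitoring reagent indicates viable cell number; lower signal means cytotoxicity. Cells received compound 16 h after seeding and were exposed for 48 h across five concentrations.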
In general terms: In ATP-based viability assays light output follows the ATP content of the culture.

For another assay, the system named is CAOV3. Particulars: Gynecologic cancer cell panel viability, ATPlite luminescence, 48 h; series mostly up to 57.5 µM. The gist of the method: as §1
A further assay deals with CASKI. Particulars: Gynecologic cancer cell panel viability, ATPlite luminescence, 48 h; series mostly up to 57.5 µM. The gist of the method: as §1
A further assay has as its system Es-2. Particulars: Gynecologic cancer cell panel viability, ATPlite luminescence, 48 h; series mostly up to 57.5 µM. The gist of the method:
as §1

The test system of another assay is HeLa. Particulars: Gynecologic cancer cell panel viability, ATPlite luminescence, 48 h; series mostly up to 57.5 µM. The gist of the method: as §1
The test system of a further assay is Hek293T. Particulars: Gynecologic cancer cell panel viability, ATPlite luminescence, 48 h, control line for the selectivity index; series mostly up to 57.5 µM. A digest of the protocol:
as §1

Another assay concerns JEG-3. Particulars: Gynecologic cancer cell panel viability, ATPlite luminescence, 48 h; series mostly up to 57.5 µM. The gist of the method: as §1
The next assay relates to OV90. Particulars: Gynecologic cancer cell panel viability, ATPlite luminescence, 48 h; series mostly up to 57.5 µM. The gist of the method: as §1
The next assay has as its system PA-1. Particulars: Gynecologic cancer cell panel viability, ATPlite luminescence, 48 h; series mostly up to 57.5 µM. The gist of the method:
as §1

For the next assay, the system named is SKOV3. Particulars: Gynecologic cancer cell panel viability, ATPlite luminescence, 48 h; series mostly up to 57.5 µM. A digest of the protocol: as §1
Another assay relates to Tov-21-G. Particulars: Gynecologic cancer cell panel viability, ATPlite luminescence, 48 h; series mostly up to 57.5 µM. A digest of the protocol:
as §1

The test system of the next assay is Tov112D. Particulars: Gynecologic cancer cell panel viability, ATPlite luminescence, 48 h; series mostly up to 57.5 µM. The gist of the method:
as §1

Results filed as inconclusive are left out. Unmarked numbers belong to inactive results. Calls of active or inactive are those of the source. Calls come from the whole dose curve; as a rule, active = well fitted cell-killing curve with a large enough effect; inconclusive = small, poorly fitted or top-dose-only effect, or effect the other way; inactive = flat fitted curve, though single readings scatter.
% is set by controls: 0 for no effect and ±100 for the full control effect; potency is the fitted concentration of half-maximal effect.

`C=C1C(=O)OC2CC3(C)C(CC12)C(C)=CC(O)C3OC(C)=O` (stereo not drawn): the Potency result in the assay with C33A, with CAOV3, with CASKI, in the assay on Es-2, in the assay on HeLa and in the assay with Hek293T was “inactive” in each case. In addition, the Potency entry in the assay with JEG-3, with OV90, in the assay on PA-1, with SKOV3, in the assay on Tov-21-G and in the assay on Tov112D was “inactive” in each case.

Regarding `CC(C)(C)NC(=O)[C@@H](c1cccnc1)N(C(=O)c1ccco1)c1ccc(C(C)(C)C)cc1`, the Potency result with C33A, in the assay on CAOV3, in the assay with CASKI, in the assay on Es-2, in the assay with HeLa and in the assay with Hek293T was “inactive” throughout. The Potency entry in the assay on JEG-3, in the assay on OV90, in the assay on PA-1, in the assay with SKOV3, with Tov-21-G and with Tov112D was “inactive” throughout.

`CC1(C)CC[C@]2(C(=O)O[C@@H]3O[C@H](CO)[C@@H](O)[C@H](O)[C@H]3O)CC[C@]3(C)C(=CCC4[C@@]5(C)C[C@@H](O)[C@H](O)[C@](C)(C=O)C5CC[C@]43C)[C@@H]2[C@@H]1O` (stereo partly drawn): the Potency result in the assay on C33A, in the assay with CAOV3, with CASKI, in the assay on Es-2, in the assay on HeLa and in the assay on Hek293T was “inactive” in each case. The Potency entry in the assay on JEG-3, in the assay on OV90, with PA-1, with SKOV3, in the assay on Tov-21-G and with Tov112D was “inactive” in each case.

On to `CC(C)C1=CC2C(CC[C@]2(C)O)[C@](C)(O)CC1` (stereo partly drawn), for which the Potency result in the assay on C33A, in the assay with CAOV3, with CASKI, in the assay on Es-2, in the assay with HeLa and with Hek293T was “inactive” each time. For the same compound, the Potency entry in the assay with JEG-3, in the assay on OV90, in the assay on PA-1, in the assay with SKOV3, in the assay on Tov-21-G and in the assay on Tov112D was “inactive” throughout.

Consider `CC1(C)CCC2(C(=O)OC3OC(CO)C(O)C(O)C3O)CCC3(C)C(=CCC4C5(C)CCC(OC6OC(C(=O)O)C(OC7OC(CO)C(O)C(O)C7O)C(OC7OC(CO)C(O)C(O)C7O)C6O)C(C)(C)C5CCC43C)C2C1` (stereo not drawn), for which the activity change, negative = cytotoxicity with C33A is -2.64% [at 11.6 µM]; with CAOV3, 3.96% [at 11.6 µM]; in the assay with CASKI it was 5.46% [at 11.6 µM]; in the assay with Es-2, -0.153% [at 11.6 µM]; in the assay with HeLa, 10.1% [at 11.6 µM]; in the assay on Hek293T, -1.3% [at 11.6 µM]. The activity change, negative = cytotoxicity in the assay with JEG-3 is -1.35% [at 11.6 µM]; in the assay on OV90, 3.02% [at 11.6 µM]; in the assay with PA-1, 16.1% [at 11.6 µM]; with SKOV3, 13.2% [at 11.6 µM]; with Tov-21-G, 1.15% [at 11.6 µM]; in the assay on Tov112D, 6% [at 11.6 µM].

For `Cc1nc2ccc(Oc3ccc(F)cc3)cc2c(=O)n1C[C@H]1CCCN(C(C)C)C1`, the Potency result in the assay on C33A, in the assay on CAOV3, in the assay on CASKI, in the assay on Es-2, in the assay on HeLa and with Hek293T was “inactive” in each case. Further, the Potency entry in the assay with JEG-3, with OV90, with PA-1, with SKOV3, in the assay with Tov-21-G and in the assay with Tov112D was “inactive” each time.

In the case of `C/C(=C\CCC1(C)C2CCC(C2)C1(C)O)C(=O)O` (stereo not drawn), the Potency result in the assay with C33A, with CAOV3, with CASKI, with Es-2, in the assay on HeLa and in the assay on Hek293T was “inactive” throughout. In addition, the Potency result in the assay with JEG-3, in the assay with OV90, with PA-1, in the assay with SKOV3, with Tov-21-G and in the assay on Tov112D was “inactive” throughout.

With `COC1/C=C/C(C)(O)C(SCC(N)C(=O)O)CC(=O)OC(C)C(C)CC/C=C/1C` (stereo not drawn), the Potency result with C33A, in the assay with CAOV3, with CASKI, in the assay with Es-2, in the assay on HeLa and in the assay with Hek293T was “inactive” throughout. Also, the Potency entry in the assay on JEG-3, in the assay with OV90, in the assay on PA-1, in the assay with SKOV3, in the assay on Tov-21-G and in the assay on Tov112D was “inactive” each time.

For the compound `Nc1ncnc2c1nc(N)n2[C@@H]1O[C@H](CO)[C@@H](O)[C@H]1O`, the Potency in the assay with C33A was 3.55 µM (active); in the assay on CAOV3 it was 1.26 µM (active); with CASKI, 3.16 µM (active); with Es-2, 3.16 µM (active); in the assay with HeLa, 5.01 µM (active); with Hek293T, 7.94 µM (active). Also, the Potency in the assay with JEG-3 is 15.8 µM (active); in the assay on OV90, 3.55 µM (active); with PA-1, 4.47 µM (active); in the assay on SKOV3 it was 3.16 µM (active); in the assay with Tov-21-G it was 3.16 µM (active); in the assay with Tov112D it was 3.55 µM (active).

For `COCC1OC(OC(C)(C)C2CCC3(C)C=C(C4CCC5C4(C)CC(O)C4OC(C(C)(C)OC6OC(CO)C(O)C(O)C6NC(C)=O)CCC45C)CCC3O2)C(NC(C)=O)C(O)C1O` (stereo not drawn), the activity change, negative = cytotoxicity is 10.6% [at 11.6 µM] with C33A; -5.9% [at 11.6 µM] with CAOV3; 12.8% [at 11.6 µM] in the assay with CASKI; 0.877% [at 11.6 µM] in the assay on Es-2; 1.62% [at 11.6 µM] with HeLa; -4.4% [at 11.6 µM] in the assay on Hek293T. The activity change, negative = cytotoxicity in the assay on JEG-3 is 3.33% [at 11.6 µM]; with OV90, 3.61% [at 11.6 µM]; in the assay with PA-1, -1.55% [at 11.6 µM]; with SKOV3 it was 9.88% [at 11.6 µM]; with Tov-21-G it was 1.68% [at 11.6 µM]; in the assay on Tov112D, -1.97% [at 11.6 µM].

`COc1ccccc1NC(=O)OCC1CCN(C(=O)OC(C)(C)C)CC1`: the Potency entry with C33A, in the assay on CAOV3, in the assay with CASKI, with Es-2, in the assay with HeLa and in the assay with Hek293T was “inactive” each time. Also, the Potency result with JEG-3, in the assay with OV90, in the assay on PA-1, in the assay with SKOV3, with Tov-21-G and with Tov112D was “inactive” throughout.

Consider `COC(=O)C[C@H]1C(C)(C)[C@H](OC(C)=O)C2CC3=C4CC(=O)O[C@@H](c5ccoc5)[C@]4(C)CCC3[C@@]1(C)C2=O` (stereo partly drawn), for which the Potency entry in the assay on C33A, with CAOV3, with CASKI, in the assay with Es-2, in the assay with HeLa and with Hek293T was “inactive” each time. Besides, the Potency entry in the assay on JEG-3, in the assay with OV90, in the assay on PA-1, with SKOV3, with Tov-21-G and in the assay on Tov112D was “inactive” throughout.

Take `COc1cc(Br)c(S(=O)(=O)Nc2ccc(C(F)(F)F)c(O[C@@H]3CCN(C)C3)c2)cc1OC`: the Potency result in the assay with C33A, in the assay on CAOV3, in the assay on CASKI, in the assay on Es-2, in the assay with HeLa and in the assay on Hek293T was “inactive” in each case. The Potency entry in the assay with JEG-3, in the assay on OV90, in the assay with PA-1, with SKOV3, with Tov-21-G and with Tov112D was “inactive” in each case.

For the compound `Cc1cc2c(c(=O)[nH]1)OC(C(O)CC(C)C)O2` (stereo not drawn), the Potency entry in the assay on C33A, with CAOV3, in the assay on CASKI, in the assay on Es-2, in the assay on HeLa and with Hek293T was “inactive” each time. In addition, the Potency result in the assay with JEG-3, in the assay with OV90, with PA-1, in the assay on SKOV3, in the assay with Tov-21-G and in the assay on Tov112D was “inactive” in each case.
